Results filed as inconclusive are left out. Active and inactive are the calls of the source. Unless noted, calls come from the whole dose curve.
Columns and labels:
[1] = Nuclear factor erythroid 2-related factor 2/antioxidant responsive element (Nrf2/ARE) small molecule agonists: qHTS cell viability counter screen in human keratinocytes (AID 1919968; active = well fitted curve in the direction sought with a large enough effect in the repeat runs; an effect the other way counts as inactive or inconclusive; note: nearly all actives have a fitted effect of over 55% in size)
Procedure, shortened: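 After a 5 h attachment period, ARE-reporter keratinocytes were dosed with compounds in DMSO and then cultured 23 h at 37 C. Cell viability came from CellTiter-Fluor signal read after a further 1 h.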

[2] = Nuclear factor erythroid 2-related factor 2/antioxidant responsive element (Nrf2/ARE) small molecule agonists: luciferase reporter gene qHTS assay in human keratinocytes (AID 1919969); note: nearly all actives have a fitted effect of over 35% in size
[3] = molecular target: Gonadotropin-releasing hormone receptor (Homo sapiens) (UniProt P30968); test: Human gonadotropin-releasing hormone receptor (GnRHR) small molecule agonists, calcium flux assay in GnRHR-HEK293 cells (AID 1920063); note: nearly all actives have a fitted effect of over 35% in size
Sequence of Gonadotropin-releasing hormone receptor (Homo sapiens) (P30968 whole entry, looked up): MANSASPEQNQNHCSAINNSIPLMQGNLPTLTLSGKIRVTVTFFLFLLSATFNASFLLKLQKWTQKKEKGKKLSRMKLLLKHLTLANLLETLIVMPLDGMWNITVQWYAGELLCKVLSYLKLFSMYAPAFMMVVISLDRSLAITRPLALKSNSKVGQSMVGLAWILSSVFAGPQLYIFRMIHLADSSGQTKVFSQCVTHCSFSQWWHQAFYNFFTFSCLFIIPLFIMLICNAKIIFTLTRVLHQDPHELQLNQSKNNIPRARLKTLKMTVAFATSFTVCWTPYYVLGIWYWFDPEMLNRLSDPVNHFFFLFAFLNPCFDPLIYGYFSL
Procedure, shortened: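 We seeded human GnRHR-expressing HEK293 cells for 18 hours, loaded them with calcium dye for an hour at 37 C, added test compounds, and recorded fluorescence intensity kinetically for three minutes.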

[4] = molecular target: KiSS-1 receptor (Homo sapiens) (UniProt Q969F8); test: Human kisspeptin (KISS1R) small molecule agonists, calcium flux assay in KISS1R-HEK293 cells (AID 1920064; active = well fitted curve in the direction sought with a large enough effect in the repeat runs; an effect the other way counts as inactive or inconclusive)
Sequence of KiSS-1 receptor (Homo sapiens) (Q969F8 whole entry, looked up): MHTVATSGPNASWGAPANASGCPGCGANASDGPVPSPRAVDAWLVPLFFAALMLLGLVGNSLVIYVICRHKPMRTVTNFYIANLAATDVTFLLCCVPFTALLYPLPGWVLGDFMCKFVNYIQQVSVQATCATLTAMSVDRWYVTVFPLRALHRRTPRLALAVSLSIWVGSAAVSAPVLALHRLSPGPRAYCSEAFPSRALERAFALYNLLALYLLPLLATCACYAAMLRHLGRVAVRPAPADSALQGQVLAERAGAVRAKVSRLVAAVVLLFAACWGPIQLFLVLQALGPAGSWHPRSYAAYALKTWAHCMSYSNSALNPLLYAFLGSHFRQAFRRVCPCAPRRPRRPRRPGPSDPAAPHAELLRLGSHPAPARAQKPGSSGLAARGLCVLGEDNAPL
Procedure, shortened: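 Kinetic calcium assay, 1 s sampling over 3 min at Ex/Em 480/540, in HEK293 cells engineered with human KISS1R; compounds delivered in DMSO after 1 h dye loading.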

[5] = G protein-coupled receptor (GPCR) small molecule agonists, calcium flux assay: HEK293 wild type cell line counter screen (AID 1920065)
Procedure, shortened: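 Calcium-sensitive dye, loaded 1 h at 37 C into cells cultured 18 h, reports compound-evoked calcium release as fluorescence (Ex/Em 480/540), measured over 3 min. Agonist mode; 15-point titrations, triplicate.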

[6] = p53 small molecule agonists, cell-based qHTS assay with human liver microsomes: qHTS cell viability counter screen (AID 1963579); note: nearly all actives have a fitted effect of over 45% in size
Procedure, shortened: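 p53RE-bla cells, 4,000/well, dosed 5 hours after plating, with human liver microsomes (0.5 mg/mL final) plus NADPH (0.5 mg/mL final), 16 hours at 37 C. Viability read as CellTiter-Glo luminescence after 30 min at room temperature.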

[7] = p53 small molecule agonists, cell-based qHTS assay with rat liver microsomes: qHTS cell viability counter screen (AID 1963580); note: nearly all actives have a fitted effect of over 45% in size
Procedure, shortened: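 Intracellular ATP, by CellTiter-Glo luminescence, defines viability. HCT-116 p53RE-bla cells, 4,000 per well, were compound-treated in the presence of rat liver microsomes and NADPH for 16 h at 37 C.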

[8] = p53 small molecule agonists, cell-based qHTS assay: qHTS cell viability counter screen (AID 1963581); note: nearly all actives have a fitted effect of over 45% in size
Procedure, shortened: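 Following 5 h attachment, HCT-116 p53RE-bla cells took up compound for 16 h at 37 C; the reporter was read with B/G FRET substrate (2 h RT), and viability then via CellTiter-Glo ATP luminescence.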

[9] = molecular target: 5-hydroxytryptamine receptor 2A (Homo sapiens) (UniProt P28223); test: 5-hydroxytryptamine receptor 2A (HTR2A) small molecule antagonists, cell-based qHTS assay (AID 1963586); note: nearly all actives have a fitted effect of over 45% in size
Sequence of 5-hydroxytryptamine receptor 2A (Homo sapiens) (P28223 whole entry, looked up): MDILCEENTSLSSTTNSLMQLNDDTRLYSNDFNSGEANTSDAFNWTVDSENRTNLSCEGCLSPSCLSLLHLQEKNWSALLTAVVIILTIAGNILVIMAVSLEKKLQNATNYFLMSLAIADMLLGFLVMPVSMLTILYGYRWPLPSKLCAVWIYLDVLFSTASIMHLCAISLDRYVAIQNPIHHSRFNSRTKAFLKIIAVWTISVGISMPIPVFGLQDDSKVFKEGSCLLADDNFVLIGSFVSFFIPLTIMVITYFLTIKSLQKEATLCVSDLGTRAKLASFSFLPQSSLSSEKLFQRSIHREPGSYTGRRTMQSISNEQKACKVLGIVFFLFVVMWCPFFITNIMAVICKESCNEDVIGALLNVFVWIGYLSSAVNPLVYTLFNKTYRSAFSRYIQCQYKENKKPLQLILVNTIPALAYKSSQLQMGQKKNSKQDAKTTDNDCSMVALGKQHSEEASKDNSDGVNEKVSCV
Procedure, shortened: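 Antagonist-mode intracellular calcium assay: DOI (4 nM) added after 5 min compound pre-incubation at room temperature to dye-loaded HTR2A-CHO cells. Fluorescence followed for 3 min, sampled every second.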

[10] = molecular target: 5-hydroxytryptamine receptor 2A (Homo sapiens) (UniProt P28223); test: 5-hydroxytryptamine receptor 2A (HTR2A) small molecule agonists, cell-based qHTS assay (AID 1963587); note: nearly all actives have a fitted effect of over 30% in size
Procedure, shortened: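 Kinetic calcium-flux fluorescence (2 min, 1 sec intervals) after compound addition in agonist mode. HTR2A-CHO cells were cultured 18 h, then dye-loaded 1 h at 37 C.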

[11] = molecular target: Muscarinic acetylcholine receptor M1 (Homo sapiens) (UniProt P11229); test: Cholinergic receptor muscarinic 1 (CHRM1) small molecule antagonists, cell-based qHTS assay (AID 1963588); note: nearly all actives have a fitted effect of over 40% in size
Sequence of Muscarinic acetylcholine receptor M1 (Homo sapiens) (P11229 whole entry, looked up): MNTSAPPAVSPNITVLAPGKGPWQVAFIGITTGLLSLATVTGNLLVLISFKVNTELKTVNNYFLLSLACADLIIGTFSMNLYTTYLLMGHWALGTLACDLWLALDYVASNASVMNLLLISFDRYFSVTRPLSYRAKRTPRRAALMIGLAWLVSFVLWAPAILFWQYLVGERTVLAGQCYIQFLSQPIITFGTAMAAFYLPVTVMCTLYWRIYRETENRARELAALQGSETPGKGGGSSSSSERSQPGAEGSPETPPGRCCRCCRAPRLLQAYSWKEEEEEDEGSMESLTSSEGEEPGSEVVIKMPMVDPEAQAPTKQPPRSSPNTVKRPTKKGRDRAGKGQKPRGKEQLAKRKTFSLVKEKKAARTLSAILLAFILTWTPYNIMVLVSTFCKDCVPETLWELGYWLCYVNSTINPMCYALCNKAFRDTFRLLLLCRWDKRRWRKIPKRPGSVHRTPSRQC
Procedure, shortened: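 CHRM1-CHO calcium-flux assay, antagonist mode. Cells were seeded 18 h, dye-loaded 1 h at 37 C and given compound for 5 min at RT, then acetylcholine was added at 50nM. FDSS fluorescence was read 3 min; 15 concentrations, three runs.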

[12] = molecular target: Muscarinic acetylcholine receptor M1 (Homo sapiens) (UniProt P11229); test: Cholinergic receptor muscarinic 1 (CHRM1) small molecule agonists, cell-based qHTS assay (AID 1963589); note: nearly all actives have a fitted effect of over 35% in size
Procedure, shortened: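 Measures agonist-induced intracellular calcium rise. Stable human CHRM1 CHO line, 1 h dye load at 37 C, compounds from DMSO, kinetic fluorescence read.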

[13] = cAMP Responsive Elements (CRE) small molecule agonists, cell-based qHTS assay (AID 1963590)
Procedure, shortened: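 A CRE-responsive beta-lactamase reporter in HEK 293T cells was used. Treatment ran 3 h at 37 C; detection used LiveBLAzer B/G FRET substrate for 2 h at room temperature.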

[14] = cAMP Responsive Elements (CRE) small molecule antagonists, cell-based qHTS assay (AID 1963591; active = well fitted inhibition curve with a large enough effect in the signal ratio in the repeat runs, not every such curve was filed as active; the % refers to the signal ratio)
Procedure, shortened: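 HEK293T cells carrying a CRE-driven beta-lactamase reporter receive compound and NKH477 (0.25 uM final) for 3 h. Fluorescence from LiveBLAzer B/G FRET substrate is read after 2 h at room temperature.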

[15] = molecular target: Beta-2 adrenergic receptor (Homo sapiens) (UniProt P07550); test: Adrenergic beta2 receptor (ADRB2) small molecule antagonists, cell-based qHTS assay (AID 1963592); note: series mostly up to about 92 µM; nearly all actives have a fitted effect of over 50% in size
Sequence of Beta-2 adrenergic receptor (Homo sapiens) (P07550 whole entry, looked up): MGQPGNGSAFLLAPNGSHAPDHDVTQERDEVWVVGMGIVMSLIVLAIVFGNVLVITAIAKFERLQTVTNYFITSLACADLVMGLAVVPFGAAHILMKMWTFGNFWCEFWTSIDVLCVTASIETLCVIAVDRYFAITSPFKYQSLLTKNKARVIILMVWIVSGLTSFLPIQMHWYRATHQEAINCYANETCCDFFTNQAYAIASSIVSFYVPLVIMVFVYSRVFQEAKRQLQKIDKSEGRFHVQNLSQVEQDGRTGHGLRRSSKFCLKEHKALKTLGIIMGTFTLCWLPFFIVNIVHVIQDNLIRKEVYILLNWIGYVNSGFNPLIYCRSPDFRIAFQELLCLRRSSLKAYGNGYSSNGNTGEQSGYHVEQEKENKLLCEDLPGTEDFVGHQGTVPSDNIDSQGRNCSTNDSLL
Procedure, shortened: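 Cells (CHO, stable ADRB2 overexpression) incubated 18-20hr at 37C; compounds added from DMSO; agonist mix (1nM isoproterenol, 100uM IBMX, 25uM Ro-20-1724) added; 0.5hr RT; d2-cAMP and anti-cAMP-cryptate added; 1hr RT; 665/615 nm read.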

[16] = molecular target: Beta-2 adrenergic receptor (Homo sapiens) (UniProt P07550); test: Adrenergic beta2 receptor (ADRB2) small molecule agonists, cell-based qHTS assay (AID 1963593);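 note: CHO cells stably overexpressing human ADRB2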
Procedure, shortened: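 CHO cells stably over-expressing ADRB2 were plated overnight at 37C, then dosed with compounds plus a stimulation mix containing 100uM IBMX and 25uM Ro-20-1724 for 0.5hr at room temperature. cAMP was measured by HTRF competition, 1hr.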

[17] = molecular target: D(2) dopamine receptor (Homo sapiens) (UniProt P14416); test: Dopamine D2 receptor (DRD2) small molecule agonists, cell-based qHTS assay (AID 1963594); note: nearly all actives have a fitted effect of over 35% in size
Sequence of D(2) dopamine receptor (Homo sapiens) (P14416 whole entry, looked up): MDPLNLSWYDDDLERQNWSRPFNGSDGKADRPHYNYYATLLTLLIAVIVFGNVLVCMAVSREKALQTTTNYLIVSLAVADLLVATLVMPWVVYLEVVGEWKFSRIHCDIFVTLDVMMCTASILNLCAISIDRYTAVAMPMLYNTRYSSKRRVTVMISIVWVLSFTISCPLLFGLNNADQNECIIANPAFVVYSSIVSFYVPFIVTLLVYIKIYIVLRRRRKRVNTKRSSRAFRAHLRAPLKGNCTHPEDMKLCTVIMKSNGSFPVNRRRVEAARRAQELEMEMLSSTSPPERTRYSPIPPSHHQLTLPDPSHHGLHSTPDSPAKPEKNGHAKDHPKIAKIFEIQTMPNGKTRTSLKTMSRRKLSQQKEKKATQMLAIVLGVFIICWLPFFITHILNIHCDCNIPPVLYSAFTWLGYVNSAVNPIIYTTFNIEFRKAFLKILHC
Procedure, shortened: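 cAMP accumulation in DRD2-HEK293 cells measured by HTRF after 1 h detection; compounds added 10 min before NKH477 (200nM […]) forskolin-analogue stimulation, 30 min at room temperature, with Ro20-1724 present at 0.1 mM final.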

[18] = molecular target: D(2) dopamine receptor (Homo sapiens) (UniProt P14416); test: Dopamine D2 receptor (DRD2) small molecule antagonists, cell-based qHTS assay (AID 1963595; active = well fitted inhibition curve with a large enough effect in the signal ratio in the repeat runs, with a control signal flat; the % refers to the signal ratio)
Procedure, shortened: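 Human DRD2 antagonist qHTS measuring cAMP by HTRF. The cells are exposed to compound for 10 min, then to NKH477 (200 nM) and quinpirole (12 nM) for 30 min at RT, with Ro20-1724 (0.1 mM) present throughout.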

Measured: Potency

CCCCN(CCO)CCCC
inactive: all assays above

CCCCC(CC)COC(=O)COc1cc(Cl)c(Cl)cc1Cl (centres undefined)
not listed: [17]
inactive: all other assays above

CCCCOC(=O)CCCCC(=O)OCCCC
not listed: [17]
inactive: all other assays above

C=C(C)C(=O)OCC
not listed: [16]
inactive: all other assays above

CCCOC(=O)CC
not listed: [16]
inactive: all other assays above

C/C(C=O)=C\c1ccccc1
not listed: [16]
inactive: all other assays above

CC1=CC(=O)CCC1
not listed: [16] | [17]
inactive: all other assays above

Reference: PubChem BioAssay (Tox21)
